{"source": "the supplement of paper PMC12632987", "key": {"UCHL1, P09936": {"biological_target": "UCHL1, P09936", "sequence (P09936 whole entry, looked up, the tested form may be a part)": "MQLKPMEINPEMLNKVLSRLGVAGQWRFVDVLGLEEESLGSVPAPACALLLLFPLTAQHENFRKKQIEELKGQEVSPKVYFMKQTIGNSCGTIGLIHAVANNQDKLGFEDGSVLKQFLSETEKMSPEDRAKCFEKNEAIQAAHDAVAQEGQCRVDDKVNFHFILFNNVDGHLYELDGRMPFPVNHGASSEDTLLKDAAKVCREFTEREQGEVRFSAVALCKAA", "assay": "median log2 fold change of GCK-ALFA target abundance (FLAG IP / Myc IP barcode read proportion) (log2 ratio); higher = target protein stabilised (more abundant)", "conditions": "target protein: 3xFLAG-MCP-GCK-ALFA reporter; HEK293 landing pad (RPLP)", "in_short": "(§1)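 The readout is target abundance, the per-binder median log2 ratio of FLAG to Myc barcode read proportions. It came from HEK293 landing-pad cells carrying a recombined ALFA-nanobody-fused binder library, induced with 2 μg mL^−1 doxycycline and transfected with a plasmid for a FLAG-tagged target and a Myc-tagged standard. After 48 h, lysates were immunoprecipitated with anti-FLAG and anti-Myc, and circular RNA barcodes were reverse transcribed, amplified and sequenced. Each barcode needed a proportion of at least 10^−7 in both replicates and each binder at least 3 barcodes per replicate, a pseudocount of 10^−6 was added, and the replicates were pooled.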"}, "GABARAPL2, P60520": {"biological_target": "GABARAPL2, P60520", "sequence (P60520 whole entry, the tested form may be a part)": "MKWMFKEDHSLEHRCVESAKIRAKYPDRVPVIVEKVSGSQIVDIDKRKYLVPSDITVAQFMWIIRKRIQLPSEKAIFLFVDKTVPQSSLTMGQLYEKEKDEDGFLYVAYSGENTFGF", "assay": "median log2 fold change of GCK-ALFA target abundance (FLAG IP / Myc IP barcode read proportion) (log2 ratio); each designed protein is fused to an ALFA-tag nanobody in HEK293 cells to bring the named protein to FLAG-tagged glucokinase (GCK); Myc marks an untargeted standard; higher = target protein stabilised (more abundant)", "conditions": "target protein: 3xFLAG-MCP-GCK-ALFA reporter; HEK293 landing pad (RPLP)", "in_short": "as §1"}}}
{"binder": "uchl1_122_7438 (protein) MLTIEVDVTSSLSPEGLEILKEYVSKLLDNPKFEEELVSPGTLRLIFTGELKDLTEEEIREIENEALEKAGANQSLTPNQRVSFGNAVRRIARQVAKARA", "values": [{"measurement": "median log2 fold change", "setting": "UCHL1, P09936", "value": 0.324}]}
{"binder": "uchl1_122_7435 (protein) MITVEVLVTSSLSPAVLAIIKEYASRLLDNAEFELRRVDPGTLLLTVTGELKDVSDEEILAIRREAEERAAKDQTLTPNQRVSFGNALRRIARAVAKALA", "values": [{"measurement": "median log2 fold change", "setting": "UCHL1, P09936", "value": -0.0374}]}
{"binder": "GBRAPL2_93_7425 (protein) NEVKVTIKHLVDGELVKEEERTVSVEEAKELIKKKLEEAIAAGNKVIIEIDDEDTGWSFGDYVTDEEQAKKALERAKEILEDLAAEGKKVEVEIVIEKIT", "values": [{"measurement": "median log2 fold change", "setting": "GABARAPL2, P60520", "value": -0.332}]}
{"binder": "uchl1_122_7432 (protein) AETVTVIVPKEAAPIIVEVLKEVMAEHGATVEVELEELSENTVKITITIDTSGLTEEQVDAAVADLEERMAERFKEAGINSADAKNAVGRIARAIRRAGA", "values": [{"measurement": "median log2 fold change", "setting": "UCHL1, P09936", "value": 0.325}]}
{"binder": "uchl1_122_7441 (protein) MVTIEVEVSSSLSPEALAILAEAAAELLEDARVEVRELSPSTLLITITGRLKDLSPEEIREIENRALERLGRDQSLTPNQRVSAGNALRRLARQYARAKA", "values": [{"measurement": "median log2 fold change", "setting": "UCHL1, P09936", "value": 0.185}]}
{"binder": "uchl1_122_7449 (protein) TETVEVVGRRADVEAIAATIRAVFASHGLTVDTTITELSPTTARLTVTVTLPPISDAQVAALEAALEAAMAALVEREGISRAFAGIATTRVIRAVRRAAA", "values": [{"measurement": "median log2 fold change", "setting": "UCHL1, P09936", "value": 0.184}]}
{"binder": "uchl1_122_7430 (protein) TVTVEAVGRRETMETLAAVITEVLTAAGLTVEVRIEELSPTTARLTVTISGAPLSDAEVDALIEELRRRAAEAVERLGLDRATVGLAVGRVERGVRRLAA", "values": [{"measurement": "median log2 fold change", "setting": "UCHL1, P09936", "value": 0.13}]}
{"binder": "uchl1_122_7440 (protein) MITIEIEVSSSLSEKGLEILAEAAKKLLDNAKIEVKEKSPSTKLITITGELKDLSEEEILEIENEALEEAGKDQSLTPNQRVSFGNALRRLAIQYAKAKA", "values": [{"measurement": "median log2 fold change", "setting": "UCHL1, P09936", "value": 0.144}]}
{"binder": "uchl1_122_7452 (protein) TETVEVVGRRKDIELIAAAIREVAAAAGWTADVEIEELSENTAKLTVTVTLPPVSDAAVDAAEAALEAAMRRLVEEEGLSRAFVGIATTRVIRAIRRAAA", "values": [{"measurement": "median log2 fold change", "setting": "UCHL1, P09936", "value": 0.163}]}
{"binder": "uchl1_122_7437 (protein) MITIEVLVSSSISEKVLEIIKKFASKLLKNPKFKIEQVSPGTLKITITGELKDVSEEEIREIYNEALEELGKLQDITPNEKVSANTALRKIARDVARARR", "values": [{"measurement": "median log2 fold change", "setting": "UCHL1, P09936", "value": -0.0419}]}
{"binder": "uchl1_122_7442 (protein) MLTIEVDVASSVSERTLEILKEYAEELLEDAEFSVEKKSPGTKLLTIKGKLKDVSDDEILEIENKALERAGKDQSITPNERVSFGNALRKIARQVARARA", "values": [{"measurement": "median log2 fold change", "setting": "UCHL1, P09936", "value": 0.271}]}
{"binder": "uchl1_122_7439 (protein) MLTIEVDVTSSLSPEGLAILREYASELLDNPEFEEELVSPGTLRLTFTGELKDLTPEQIREIANRALARAGADQSLTPNERVSLGNAIRRIARQVARARA", "values": [{"measurement": "median log2 fold change", "setting": "UCHL1, P09936", "value": 0.0949}]}
{"binder": "uchl1_122_7448 (protein) TVTVEVVGRREDIELIAAVIREVFAAAGIEVDVEIEELSPTTARLVVTIRAPPMTDAQVDATIAALAAAMARLVEEAGISRALAGIAFTRVERALRRAAA", "values": [{"measurement": "median log2 fold change", "setting": "UCHL1, P09936", "value": 0.0437}]}
{"binder": "uchl1_122_7427 (protein) TATVEVVGRRETIETIAEIIREVAAEHGLEVEVRIEELSPTTARLVVTVRVPPISDEELAAFERALEERMARAVEEKGLSRAEVGIATTKVIRAVRRANA", "values": [{"measurement": "median log2 fold change", "setting": "UCHL1, P09936", "value": 0.284}]}
{"binder": "uchl1_122_7444 (protein) MLTVEVLVSSSLSEEVLEILEEYASKLLEDLEVEKKKVSPGTILITFTGELKDVSEEEIREIREEALERLSKLQNLTPNEKVSFGNALRRIERQVMQAKK", "values": [{"measurement": "median log2 fold change", "setting": "UCHL1, P09936", "value": 0.0563}]}
{"binder": "uchl1_122_7447 (protein) TVTVEVVGRRADIEAIAAVIRAVFAAAGIKVDVEIEELSPTTAKLTVTITVPPVTDEQVDATIAALAAAMAALVEAEGISRALAGIAFTRVERALRRAAA", "values": [{"measurement": "median log2 fold change", "setting": "UCHL1, P09936", "value": -0.15}]}
{"binder": "uchl1_122_7445 (protein) MLTVEVLVSSSMSPEVLAILEEYASRLLDDLEVEREKVSPGTVLLTFRGRLKDVSEEEIRAIREEALARLAKLQDLTPNEKVSFGNALRRIERQVMRARR", "values": [{"measurement": "median log2 fold change", "setting": "UCHL1, P09936", "value": -0.026}]}
{"binder": "GBRAPL2_93_7424 (protein) NKVELIVKYLENGKLVKEEREVVSVEEAKAKIEELLKEAVENGEKVSIEIEDKDTGWVFGDYVENEEQAKKALERAKEILEDLAEEGKEVEVTIVIEKIT", "values": [{"measurement": "median log2 fold change", "setting": "GABARAPL2, P60520", "value": 0.137}]}
{"binder": "uchl1_122_7433 (protein) MITIEVEVTSSLSPEALAILKEYAARLLDNAEFKEEKLSPGTLLLTVTGELKDVTDEEILAIENEALERASKMQTLTPNQRVSFGNALRRIARAVAKALA", "values": [{"measurement": "median log2 fold change", "setting": "UCHL1, P09936", "value": 0.0352}]}
{"binder": "uchl1_122_7443 (protein) MLTIEVKVSSSLSERTLEILKKYAEKLLENPKFEVKELSPGTKLLTITGELKDVSDEEILEIRNEALEEAGKDQSITPNERVSFGNALRTISRQVARALA", "values": [{"measurement": "median log2 fold change", "setting": "UCHL1, P09936", "value": 0.153}]}
{"binder": "uchl1_122_7451 (protein) SETVEVVGRRRDIELIAEAIKEVFEKFGVKVEVEIEELSPTTAKLTVTITVPPISDEELEALLAALEEAMRRLVEEEGVPRATAGLAYSRTARAVKRAAA", "values": [{"measurement": "median log2 fold change", "setting": "UCHL1, P09936", "value": -0.77}]}
{"binder": "uchl1_143_7454 (protein) GMVHMEVEVIHIEVSEEDTPEEIREKIMEAMKKAVEKGKAIRIIITVPPDANKRLMVNTTARRAAREFAQEYKDKLKYLEIYARDKETGKEDLIAEIINP", "values": [{"measurement": "median log2 fold change", "setting": "UCHL1, P09936", "value": -0.0697}]}
{"binder": "GBRAPL2_93_7423 (protein) MKVKVTVIELENGEVVRREERELSVEEAKELIRELLAEAIAAGNRVIIEIYDKETGWTFGYYAEDEEQAEKAYERTSEVLEDLAAEGKEVEVTITIERLE", "values": [{"measurement": "median log2 fold change", "setting": "GABARAPL2, P60520", "value": -0.302}]}
{"binder": "uchl1_122_7428 (protein) METVEVVGRRRAIEAFAEIVREVAAEHGIAVEVEIEELSPTTARLTITFDVPPISDEELAAFEEDLARRVAEAVRELGLSPAEFGIAYTKVVRAVRRANA", "values": [{"measurement": "median log2 fold change", "setting": "UCHL1, P09936", "value": -0.0204}]}
{"binder": "uchl1_122_7426 (protein) METVEVVGRRETIEALAELIREVAAEHGIEVEVRIEELSPTTARLVVTIRVPPISDEELDALIADLEARAAALVEEKGLPRAEVGIATTKIIRAIRRAAA", "values": [{"measurement": "median log2 fold change", "setting": "UCHL1, P09936", "value": 0.214}]}
{"binder": "uchl1_122_7429 (protein) MVRVEVVGRRRTVEALAEVIREVAARHGIDVRVEIEELSPTTARLVVDIRVPPMSDAALEAALADLERRAAELVERLGLSRAEVGIATTRIVRGIRRAAA", "values": [{"measurement": "median log2 fold change", "setting": "UCHL1, P09936", "value": 0.096}]}
{"binder": "uchl1_122_7453 (protein) TETVEVVGRRRDVEILAAVIREVFAAAGWTAEVTIEELSPTTARLVVTVTLPPASDEAVDALVAALEAAFREAVEKEGISRAFAGIAYTRVARAVRRAAA", "values": [{"measurement": "median log2 fold change", "setting": "UCHL1, P09936", "value": -0.0277}]}
{"binder": "uchl1_122_7436 (protein) MITIEVLVTSSLSPEGLAIIKDYAAKLLKDAEFKEEEVSPGTLLLTITGELKDVSDEEILEIRREAEERASKNQNLTPNERVSFGNALRRIARAVAKAKA", "values": [{"measurement": "median log2 fold change", "setting": "UCHL1, P09936", "value": 0.0349}]}
{"binder": "uchl1_122_7431 (protein) MKTVTVVVRKKDAPILIEIVREVAAEAGMKVEIEEEELSPNVVKLTITIDTTGLTEEQVEAAVEALERRVAEAMKETGSKSTDLRIAVGKIARAIRKAHA", "values": [{"measurement": "median log2 fold change", "setting": "UCHL1, P09936", "value": -0.183}]}
{"binder": "uchl1_122_7446 (protein) MLTVEVLVSSSLSERVLEILEEYAAALLDNLEVEREEVSPGTRLLTFTGELKDVSEDEIRAIREEALARLAELQDLTPNEKVSFGNALRRIERQVMAARR", "values": [{"measurement": "median log2 fold change", "setting": "UCHL1, P09936", "value": -0.238}]}
{"binder": "uchl1_122_7434 (protein) MITIEVDVSSSLSPEVLEIIKEFASRLLDNAEFEEEELSPGTRRLTITGELKDVSDEEILEIENEALERASKLQTLTPNERVSFGNALRRIARAVAKARA", "values": [{"measurement": "median log2 fold change", "setting": "UCHL1, P09936", "value": 0.213}]}
{"binder": "uchl1_122_7450 (protein) SETVEVVGRREALEAIAAAIREVLAAFGAEVEVRIEELSPNTARLTVTIRLPPISDARLAELLEALEAAMRRLVEERGVPAATAGLAYSRVARAIRRAAA", "values": [{"measurement": "median log2 fold change", "setting": "UCHL1, P09936", "value": 0.143}]}
